Screening results from PubChem.
Compounds with a hit are over-represented: about 1.3% of the library has one in this group of screens.
EPAC2 ag – qHTS for Agonist of cAMP-regulated guanine nucleotide exchange factor 4 (EPAC2): primary screen; Rap guanine nucleotide exchange factor 4 (Homo sapiens), Q8WZA2; EPAC2 activation, biochemical qHTS; response scale: 100% = 6.5 mM cAMP response; Potency, µM (highest dose often 154 µM), for inactives: at the highest dose activation, usual class: activators; hit rate 0.079% among 360,000; AID 720711, 2013; note: nearly all actives have a fitted effect of over 50% in size
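Setup: EPAC2 100 nM, labeled Rap1B complex 250 nM, free GDP 50 uM. Compound titrations pinned in, brief spin, 5 min room temperature incubation. Kinetic fluorescence read over 30 min, normalized to 6.5 mM cAMP.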
RGS4 inhibitor – Inhibitors of Regulator of G Protein Signaling (RGS) 4: qHTS. Potency, µM (titrated, usually from 114 µM), for inactives: at the top dose activity change, negative = inhibition, hits mostly inhibitors. hit rate 0.039% among 390,000. Transcreener GDP fluorescence polarization, RGS4-accelerated GTP hydrolysis. Regulator of G-protein signaling 4 (Homo sapiens), P49798; note: % is set by controls: 0 for no effect and ±100 for the full control effect; nearly all actives have a fitted effect of over 75% in size
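MLSMR compounds (23 nl, pin-transferred) preincubated 10 min at room temperature with a 500nM (2x) first reagent, then RGS4 at 900nM (2x) plus Transcreener GDP mix added; fluorescence polarization (620/688 nm) read before and after 90 min at 30 °C.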
EPAC1 antag – qHTS for Antagonist of cAMP-regulated guanine nucleotide exchange factor 3 (EPAC1): primary screen | Rap guanine nucleotide exchange factor 3 (Homo sapiens), O95398 | Potency, µM (series often up to 115 µM), for inactives: at the highest dose activity change, negative = inhibition, hits mostly inhibitors | hit rate 0.14% among 360,000 | EPAC1 GEF assay, Rap1b-BODIPY-GDP exchange fluorescence;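 note: plate controls were vehicle for no effect and positive control for full effect; nearly all actives have a fitted effect of over 50% in size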
Target sequence (O95398 whole entry, looked up): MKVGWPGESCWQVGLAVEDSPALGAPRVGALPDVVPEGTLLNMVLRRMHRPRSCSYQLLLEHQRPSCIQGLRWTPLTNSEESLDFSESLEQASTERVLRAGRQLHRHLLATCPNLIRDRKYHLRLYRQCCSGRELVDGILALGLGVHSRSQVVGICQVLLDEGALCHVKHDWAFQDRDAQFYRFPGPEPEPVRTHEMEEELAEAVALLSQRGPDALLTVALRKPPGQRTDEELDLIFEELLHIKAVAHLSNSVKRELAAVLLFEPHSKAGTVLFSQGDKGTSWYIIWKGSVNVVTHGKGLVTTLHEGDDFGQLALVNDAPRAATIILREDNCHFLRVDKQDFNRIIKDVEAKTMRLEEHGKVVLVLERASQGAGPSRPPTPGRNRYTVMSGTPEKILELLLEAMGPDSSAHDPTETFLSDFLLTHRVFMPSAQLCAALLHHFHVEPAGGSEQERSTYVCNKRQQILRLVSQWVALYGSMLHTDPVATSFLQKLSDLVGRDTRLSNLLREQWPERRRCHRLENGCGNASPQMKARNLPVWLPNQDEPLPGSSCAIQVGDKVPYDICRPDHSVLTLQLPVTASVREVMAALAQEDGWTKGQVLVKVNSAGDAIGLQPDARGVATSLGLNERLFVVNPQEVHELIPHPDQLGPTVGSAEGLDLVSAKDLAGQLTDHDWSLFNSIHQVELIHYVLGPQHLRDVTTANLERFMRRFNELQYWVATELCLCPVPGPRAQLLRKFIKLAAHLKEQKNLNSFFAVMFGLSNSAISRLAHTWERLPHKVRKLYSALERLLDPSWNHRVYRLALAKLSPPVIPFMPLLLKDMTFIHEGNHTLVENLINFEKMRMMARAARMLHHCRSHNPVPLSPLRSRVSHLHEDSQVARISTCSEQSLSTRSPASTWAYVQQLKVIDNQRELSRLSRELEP
EPAC2 antagonist – qHTS for Antagonist of cAMP-regulated guanine nucleotide exchange factor 2 (EPAC2): primary screen | Rap guanine nucleotide exchange factor 4 (Homo sapiens), Q8WZA2 | EPAC2 GEF exchange of Rap1B-BODIPY-GDP, fluorescence | Potency, µM (titrated, usually from 114 µM), without a hit: at the highest dose activity, negative = inhibition, usual class: inhibitors | hit rate 0.18% among 360,000 | AID 720708, 2013; note: % is set by controls: 0 for no effect and ±100 for the full control effect; nearly all actives have a fitted effect of over 45% in size
BRCA1 expr act – qHTS Assay to Identify Small Molecule Activators of BRCA1 Expression. MCF7-BRCA1-FFLuc reporter, luminescence, 48 h; response scale: scaled: vehicle 0%, 10 µM genistein 100%. Potency, µM (series often up to 46.1 µM), for inactives: top-dose activation, usual class: activators. hit rate 1.1% among 380,000. AID 624202, 2012; note: nearly all actives have a fitted effect of over 80% in size
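First, MCF7-BRCA1-FFLuc cells (2000/well) attach for 2 h; next, compounds are pin-added and incubated 48 h at 37 °C; finally, luciferase reagent is added and luminescence read after 15 min.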
EPAC1 ag – qHTS for Agonist of cAMP-regulated guanine nucleotide exchange factor 3 (EPAC1): primary screen; Potency, µM (highest dose often 154 µM), for inactives: at the highest dose activation, most hits filed as activators; hit rate 0.073% among 360,000; Rap guanine nucleotide exchange factor 3 (Homo sapiens), O95398; AID 720707, 2013; EPAC1 agonist qHTS, biochemical assay; response scale: 100% = response to 6.5 mM cAMP; note: nearly all actives have a fitted effect of over 60% in size
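EPAC1 100 nM, Rap1B–BODIPY-GDP 250 nM, unlabeled GDP 50 uM; compound titration; 5 min RT; kinetic read ex480/em540 at 5-min intervals ×30 min; data normalized to 6.5 mM cAMP agonist control.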
An asterisk follows results filed as active; i = inactive; ? = inconclusive; . = no result shown; [ ] = another dose, or the depositor's remark. Calls come from the whole dose curve; as a rule, active = well fitted curve in the direction sought with a large enough effect; inconclusive = small, poorly fitted or top-dose-only effect, or another doubt; inactive = no such curve, though single readings can be large; an effect the other way counts as inactive or inconclusive. Potency is the fitted concentration of half-maximal effect.

SMILES | EPAC2 ag | RGS4 inhibitor | EPAC1 antag | EPAC2 antagonist | BRCA1 expr act | EPAC1 ag
Cc1cc(C)nc(NC(=O)/C=C/c2ccccc2Cl)n1 | 6.5% | -7.4% | -19.0% | 6.9% | 43.2% | -5.8%
Cc1ccc(-c2cc(N)n3nc(-c4ccc(C)cc4)cc3n2)cc1 | 0.3% | 1.2% | 2.1% | -3.8% | -24.2% | -4.2%
O=[N+]([O-])c1ccc(C(O)CSC(=S)N2CCCCC2)cc1 (configuration not stated) | 9.6% | -8.9% | -14.1% | -2.0% | 3.98µM* | 7.0%
Cc1cc(CNC(=O)c2ccc3nc(Cc4ccccc4F)oc3c2)nn1C | 0.8% | 22.9% | -8.1% | -6.3% | 8.91µM* | -2.8%
O=C(COC(=O)C1COc2ccccc2O1)NC1CCCCC1 (configuration not stated) | -3.1% | -10.8% | -8.4% | 1.4% | -13.2% | 0.4%
Cc1ccc(C(=O)NCCSC(C)(C)C)cc1[N+](=O)[O-] | 0.7% | 14.9% | 2.0% | 7.0% | 11.2µM* | -2.9%
Cc1ccc(S(=O)(=O)/C=C\C#N)cc1 | . | i | . | . | . | .
O=C(Cc1ccccc1)Nc1cc2c(cc1Cl)OCCCO2 | 2.5% | -10.5% | 2.1% | -3.8% | 3.16µM* | -3.1%
O=C(CSc1nnc(-c2ccccn2)o1)Nc1ccc(F)cc1 | -0.2% | -16.0% | 0.6% | 4.0% | 113.9% | -3.8%
O=C1CC(Cc2ccccc2)C(=O)N1CCc1ccc2c(c1)OCO2 (configuration not stated) | -19.4% | 15.9% | 11.5% | 11.2µM* | 1.6% | 7.2%
CCOc1ccc(C=NNc2ccc(S(=O)(=O)Nc3ccccc3C(=O)O)cc2[N+](=O)[O-])cc1OC | -4.8% | ? | -12.7% | -13.4% | 8.3% | 5.5%
O=Nc1ccc2oc(=O)ccc2c1 | . | 5.97µM* | . | . | . | .
Oc1c(Br)cc(/C=N/Nc2ccc(Cl)nn2)cc1Br | -1.5% | ? | 25.1µM* | -7.1% | -44.7% | -4.4%
COc1ccccc1-n1cnnc1SCC(=O)c1cc(C)n(Cc2cccs2)c1C | 13.7% | -35.9% | -4.0% | 9.1%[57.1 µM] | 28.9% | 4.1%
CCC1CCCCN1C(=O)CSC1=NN2CCCC(=O)N=C2S1 (configuration not stated) | 7.7% | -19.2% | 16.7% | 5.0% | 3.3% | -2.7%
CC(=O)Nc1nc(-c2ccccc2)c(-c2ccccc2)s1 | . | 31.6% | . | . | -3.4% | .
Cc1ccc(-c2cc(N)n(-c3ccc(C)cc3)n2)cc1 | -4.1% | -13.0% | -21.9% | -2.7% | 10µM* | -4.6%
CCCCCn1nc(-c2ccccc2)c2nc3ccccc3nc21 | 100µM* | -26.7% | 15.4% | 235.7% | -7.1% | 1.5%
O=C(Nc1cc(Br)ccc1O)c1cc(-c2ccc3c(c2)OCO3)on1 | 8.7% | 14.6% | ? | ? | 1.41µM* | -3.4%
C=CCOC(=O)c1cc(-c2ccc(/C=C3\C(=O)NC(=O)C(C#N)=C3C)o2)ccc1Cl | -8.6% | ? | ? | ? | 24.7% | 5.9%
COc1ccccc1NS(=O)(=O)c1cccc(-n2c(O)c(C=Nc3ccccc3C(=O)O)c3ccccc3c2=O)c1 | 2.0% | -26.7% | 56.2µM* | ? | -36.1% | 5.0%
O=C(COC(=O)CCCOc1ccc(Cl)cc1Cl)NCc1ccccc1 | 6.3% | -14.8% | -5.5% | -10.8% | 6.9% | 0.9%
CCC1=NN(C(=O)c2ccc(Br)cc2)C(O)(c2ccccc2)C1 (configuration not stated) | 1.1% | -4.7% | 87.6% | -7.3% | -57.5% | 112µM*
O=C(NCC1CCCO1)c1ccc2c3n(nc2c1)-c1ccccc1CO3 (configuration not stated) | 2.8% | -13.4% | -11.4% | 10.1% | 2.51µM* | 11.0%
Cc1ccc(N2CS(=O)(=O)/C(=C/N(C)C)C2=O)cc1 | -2.7% | -18.2% | -8.6% | -0.4% | 86.2% | -0.2%
SMILES | EPAC2 ag | RGS4 inhibitor | EPAC1 antag | EPAC2 antagonist | BRCA1 expr act | EPAC1 ag
Cc1ccc(CSc2nnc(-c3ccccn3)n2C)cc1 | 7.7% | 17.8% | 1.4% | 6.9% | ? | -3.5%
COc1ccc(O)c(/C=N/NC(=O)c2cccc(N3CCCC3=O)c2)c1 | 9.3% | -22.2% | ? | 3.4% | -37.6% | 1.3%
COc1ccc(-c2nc(N)ncc2-c2csc(C)n2)c(O)c1OC | -4.6% | 8.6% | 6.5% | -10.2% | -3.0% | -5.4%
O=C(CSc1nc2ccccc2o1)N/N=C/c1ccccc1 | -2.3% | -4.5% | -22.8% | 18.8% | 1.1% | -0.4%
CC(=O)N1CCCN(C(=O)c2ccc3nc(Cc4ccccc4F)oc3c2)CC1 | -1.0% | 23.6% | -12.1% | -1.1% | 18.7% | 12.3%
CCCOc1ccc(NC(=O)CC2C(=O)OCC3CCCCN32)cc1 (configuration not stated) | 2.8% | 3.1% | 6.0% | -0.4% | -0.7% | -0.8%
CC(=O)c1ccc2c(c1)C1C=CCC1C(C(=O)O)N2 (configuration not stated) | 3.0% | ? | 50.1µM* | 4.1% | -26.4% | 0.3%
O=C(CSc1ccc2nnc(-c3ccccc3)n2n1)NCC1CCCO1 (configuration not stated) | 0.8% | 1.1% | 7.9% | -0.6% | 1.1% | 0.8%
O=C(O)c1ccc(COc2ccc([N+](=O)[O-])cc2Cl)cc1 | 1.4% | . | -4.0% | 5.5% | 12.6µM* | 0.8%
COc1cccc(/C=N/NC(=O)c2cccc(N3CCCC3=O)c2)c1 | 2.9% | -31.2% | 7.7% | 9.2% | 8.91µM* | -3.9%
O=C(O)C(Cc1ccccc1)N1C(=O)/C(=C/C=C/c2ccco2)SC1=S (configuration not stated) | -0.3% | ? | 89.1µM* | -27.2% | -23.2% | 13.8%
Cc1ccc(C(=O)Nc2nnc(S(=O)(=O)Nc3ccccc3C)s2)cc1C | 3.6% | 6.8% | -15.1% | -3.1% | -18.2% | -9.5%
Cc1ccc(C)c(Cc2c(C)nc3c(C(=O)N4CCOCC4)cnn3c2C)c1 | -15.5% | -12.3% | 11.7% | 16.4% | -1.5% | 2.8%
O=C(O)C(=O)Nc1nc(-c2ccc3c(c2)OCCO3)cs1 | 1.4% | -23.4% | -26.5% | -5.3% | 48.8% | 6.1%
CCCN(CCC)Cc1cc(=O)oc2cc(OC)ccc12 | 3.3% | . | -19.0% | ? | 0.0% | -5.2%
Cc1nc(-c2ccc(NC(=O)Cc3ccccc3)cc2)cs1 | 0.0% | 9.0% | -14.4% | -1.5% | 8.91µM* | -2.1%
CC1CCc2nc(/C(C#N)=C/c3ccncc3)sc2C1 (configuration not stated) | -6.2% | -11.1% | 19.2% | -2.9% | 11.2µM* | 5.9%
COc1ccccc1CN1CCNC(=O)C1CC(=O)NCCCn1cccn1 (configuration not stated) | 15.2% | 8.7% | -28.0% | -2.9% | 8.3% | 4.9%
